Records with an inconclusive call do not appear. Activity calls are given as the source filed them. Calls follow the shape of the dose curve; as a rule, active = well fitted curve in the direction sought with a large enough effect; inconclusive = small, poorly fitted or top-dose-only effect, or another doubt; inactive = no such curve, though single readings can be large; an effect the other way counts as inactive or inconclusive. Square brackets hold non-standard residues; d marks the D form. Peptide text beside a SMILES is read from it. * marks the point of attachment. ξ: configuration not given here. Hexanoyl = CCCCCC(=O)*; ξL = CC(C)CC(N)C(=O)O
Key:
[1] = U-118MG Cancer Cell Toxicity qHTS against the NCATS CANVASS Library (AID 1347351); also: potency is read from the fitted curve at half-maximal effect
Procedure, shortened: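 Toxicity is measured over 72 h of compound exposure at 37 degrees C under 5% CO2. Each well holds 1000 cells, pre-incubated for 4 hours before dosing across an 11-point range. CellTiter-Glo luminescence gives viability.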

[2] = Secretion counterscreen for inhibitors of the SERCaMP assay screened against the NCATS CANVASS Library (AID 1347390);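 also: light from luciferase secreted into medium read as a measure of general secretion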; also: potency is read from the fitted curve at half-maximal effect
Procedure, shortened: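 SH-SY5Y cells expressing constitutively secreted GLuc, 1000 cells/well, attached 4 h at 37C, then exposed to compounds (0.001 - 77 uM, 11-pnt series) for 20 h. Coelenterazine added; luminescence read to flag secretory-pathway interferers.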

[3] = Vero-766 cells viability qHTS against the NCATS CANVASS Library: Counterscreen for Zika virus inhibition assay (AID 1347394); also: nearly all actives have a fitted effect of over 60% in size; also: potency is read from the fitted curve at half-maximal effect
Procedure, shortened: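 Uninfected Vero 766 (African green monkey) cells, 1000/well, attached overnight, then exposed 72 h at 37C to compounds (11-point qHTS). Viability read by CellTiter-Glo luminescence; media-only wells served as 100% inhibition.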

[4] = Viability qHTS for inhibitors of the SERCaMP assay screened against the NCATS CANVASS Library (AID 1347400); also: nearly all actives have a fitted effect of over 70% in size; also: potency is read from the fitted curve at half-maximal effect
Procedure, shortened: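 Seed SH-SY5Y-GLuc SERCaMP MJH297 cells at 1000 per well, incubate 4 h, add compounds across an 11-point range, incubate 48 h at 37C, then add CellTiter-Glo and read luminescence.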

[5] = Redox Reaction Profiling qHTS: Assay Interference Panel against the NCATS CANVASS Library (AID 1347401)
Procedure, shortened: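 Quantitative HTS over an 11-point series was run in HEPES pH 7.3 with 50 mM NaCl, 200 uM DTT and 5 uM resazurin. Initial and 15-min resorufin fluorescence readings were taken.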

[6] = UWB1.289-WTBRCA1 Cancer Cell Toxicity qHTS against the NCATS CANVASS Library (AID 1347354); also: potency is read from the fitted curve at half-maximal effect
Procedure, shortened: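 First, 1000 cells go into each well and rest for 4 hours. Next, an 11-point dilution range is pinned in. Plates then incubate 72 hours before CellTiter-Glo addition and luminescence reading.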

[7] = KB-3-1 Cancer Cell Toxicity qHTS against the NCATS CANVASS Library (AID 1347366); also: nearly all actives have a fitted effect of over 75% in size
Procedure, shortened: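 KB-3-1 cells (500 cells/well) in DMEM + 10% FBS were treated with compounds for 72 hr at 37C, 5% CO2. Viability was read as CellTiter-Glo luminescence after 10 minutes at room temperature.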

[8] = G06 Cancer Cell Toxicity qHTS against the NCATS CANVASS Library (AID 1347368); also: nearly all actives have a fitted effect of over 60% in size; also: potency is read from the fitted curve at half-maximal effect
Procedure, shortened: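 Cells were plated at 500 per well, then compounds were added over an 11-point range. After 72 hr at 37C, CellTiterGlo was added and luminescence measured as ATP content.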

[9] = molecular target: Cytochrome P450 3A4 (Homo sapiens) (UniProt P08684); test: qHTS Assay for Activators of Cytochrome P450 3A4 (AID 885); also: nearly all actives have a fitted effect of over 65% in size
Procedure, shortened: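 Human CYP3A4 dealkylates Luciferin-PPXE to luciferin, which luciferase detection converts to light. Substrate was at its KM (25uM), buffer 200mM KPO4, reaction 60 min at RT.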

[10] = Confirmation and Secondary Assay for Modulators of Hemoglobin Beta Chain Splicing at IVS2 654 locus (AID 910);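 also: per-well total GFP intensity by laser scanning cytometry after 2-day treatment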
Procedure, shortened: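 HeLa cells stably carrying EGFP interrupted by mutant beta-globin IVS2-654 intron (CMV-driven) were treated with compound for 2 days at 37C; corrected splicing was scored as total peak GFP intensity per well (488 nm excitation, 500-520 nm emission).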

[11] = Confirmation and Secondary Assay for Modulators of Hemoglobin Beta Chain Splicing at IVS2 705 locus (AID 930);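 also: HeLa cells stably expressing the EGFP-705 splicing reporter; GFP fluorescence per well restored by corrected splicing of the IVS2-705 intron in EGFP; series mostly up to about 46 µM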
Procedure, shortened: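 HeLa EGFP-705 reporter; 500 cells/well, o/n 37C 5% CO2; cpd 2 d; 488 ex/500-520 em laser scan; total peak GFP intensity/well. Ref: 500 nM […] antisense PNA.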

Measured: Potency

Cytochrome P450 3A4 (Homo sapiens), sequence (P08684 whole entry, looked up): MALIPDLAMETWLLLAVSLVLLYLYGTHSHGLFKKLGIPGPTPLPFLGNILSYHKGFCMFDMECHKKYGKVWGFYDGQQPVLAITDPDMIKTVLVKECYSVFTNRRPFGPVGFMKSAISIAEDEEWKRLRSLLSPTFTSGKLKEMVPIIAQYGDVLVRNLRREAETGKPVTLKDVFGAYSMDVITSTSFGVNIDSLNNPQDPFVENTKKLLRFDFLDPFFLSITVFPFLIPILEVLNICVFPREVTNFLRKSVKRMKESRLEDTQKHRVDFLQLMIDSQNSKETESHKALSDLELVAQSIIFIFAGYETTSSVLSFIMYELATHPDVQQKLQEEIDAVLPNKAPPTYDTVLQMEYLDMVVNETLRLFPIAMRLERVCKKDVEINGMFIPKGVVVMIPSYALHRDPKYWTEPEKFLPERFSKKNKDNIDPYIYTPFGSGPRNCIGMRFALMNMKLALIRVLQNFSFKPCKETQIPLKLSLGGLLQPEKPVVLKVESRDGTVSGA

C[C@@]12CCC[C@@](C)(C(=O)O)[C@H]1CC[C@@]13C[C@@H](CC[C@H]12)[C@](C)(O)C3
inactive: [1] | [2] | [3] | [4] | [5]

[C-]#[N+][C@@]12C(=O)[C@@H]3[C@@H](O[C@@]4(C(=O)N(C)c5cccc1c54)C3(C)C)C(=O)[C@@]2(C)C=C
inactive: [6] | [7] | [5]

C=C(C)C(=O)O[C@H]1C[C@@]2(C)OC(=CC2=O)/C(C)=C\[C@H]2OC(=O)C(=C)[C@H]12
active: [6] 10.6 µM | [8] 2.09 µM | [2] 3.05 µM | [3] 13.2 µM | [4] 4.8 µM
inactive: [5]

CN1C(=O)C(=O)N2C(=C[C@]3(c4c[nH]c5ccccc45)c4ccccc4N[C@H]23)C1=O
inactive: [1] | [3] | [5]

COc1ccc([C@@H]2c3cc4c(cc3C(=O)C(C)C2C)OCO4)cc1OC (stereo partly drawn)
inactive: [1] | [7] | [3] | [4]

CCCCCC(=O)N[C@@H](CC(C)C)C(=O)N[C@H](C=O)CCC(=O)O (Hexanoyl-Leu-Glu-aldehyde)
inactive: [6] | [8] | [3] | [4]

C=C1C[C@]23C=CC(=O)[C@@](C)(CCCC(C)C(=O)N[C@@H](CO)C(=O)O)[C@@H]2C[C@@H]1CC3 (stereo partly drawn)
inactive: [7] | [2] | [4] | [5]

C=C(Cl)[C@](Cl)(CBr)CC[C@@H](Br)C(C)(C)Cl
inactive: [4]
active: [1] 8.41 µM | [6] 18.8 µM

CCC(C)=C1OC(=O)[C@H](C)[C@H](O)[C@H](Cc2cccnc2)NC(=O)C(NC(=O)c2ncccc2O)C(C)OC1=O (stereo partly drawn)
inactive: [6] | [7] | [8] | [2] | [5]

CN1CC[C@@]23c4ccccc4N[C@@H]1[C@@]21CCN(C)[C@@H]3Nc2ccccc21
inactive: [1] | [4] | [5]

CC[C@@H](C)[C@H]1NC(=O)C(CC(C)C)NC(=O)[C@@H](CC(C)C)NC(=O)[C@H](Cc2c[nH]c3ccccc23)NC(=O)CNC(=O)[C@@H](CC(N)=O)NC1=O (stereo partly drawn) (cyclo(GW[dL][ξL][dI][dN]))
inactive: [6] | [5]

O=Cc1ccc2n1C[C@]1(C[C@H](O)[C@@H](CO)O1)OC2
not listed: [9] | [10] | [11]
inactive: all other assays above

COC(=O)[C@]1([C@H]2CCC(=O)O2)CC(=O)c2c(O)cc(C)cc2O1
inactive: [7] | [8] | [2] | [3] | [4] | [5]

C[C@@]1(CCC(=O)Nc2c(O)ccc(C(=O)O)c2O)C(=O)C=C[C@]23C[C@H]4C[C@H](O[C@@]4(C)C2)C31 (stereo partly drawn)
inactive: [1] | [6] | [8]

CC(=O)c1c(C)cc2c(c1O)C(=O)c1c(O)cc(O)cc1C2=O
inactive: [1] | [8] | [2] | [3] | [4] | [5]

C=C1CCC2C(C)(C(=O)O)CCC(CC/C(C)=C/C(=O)NC(CCC(N)=O)C(=O)O)[C@@]2(C)C1 (stereo partly drawn)
inactive: [1] | [6] | [7] | [8] | [5]

COc1ccc(-c2oc3cc(OC)cc(OC)c3c(=O)c2O)cc1
inactive: [1] | [3]
active: [8] 9.35 µM

O=C1CC(c2ccc(O)cc2)Oc2cc(O)ccc21 (stereo not drawn)
not listed: [7] | [9] | [10] | [11]
inactive: all other assays above

O=C1c2c(O)cc(O)cc2OC(c2ccc(O)cc2)C1O (stereo not drawn)
inactive: [7] | [5]

C=C1[C@@]2(C)CC3C4(C)CCC(O)C(C)(C)C4CCC3(C)[C@]1(C(=O)OC)C(=O)C(C)(O)C2=O (stereo partly drawn)
inactive: [1] | [7] | [8] | [3] | [4] | [5]

COC1C(C)OC(OCC23C[C@@H]4[C@H](C)CC[C@H]4C4(C=O)CC2C=C(C(C)C)C34C(=O)O)[C@@H](O)[C@H]1O (stereo partly drawn)
inactive: [6] | [7] | [8] | [5]

C[C@@]12CCC[C@@](C)(C(=O)O)[C@H]1C[C@@H](O)[C@@]13C[C@@H](CC[C@@H]21)[C@](C)(O)C3
inactive: [6] | [7] | [3] | [5]

O=c1cc(-c2ccc(O)cc2)oc2cc(O)c([C@@H]3OC(CO)[C@H](O)[C@@H](O)[C@H]3O)c(O)c12 (stereo partly drawn)
inactive: [1] | [7] | [8] | [2] | [4] | [5]

CC(C)=CCCC(C)(O)[C@H]1CC=C(C)C(O)C1 (stereo partly drawn)
inactive: [7] | [2] | [4] | [5]

C/C=C1/C2=CCCN3C(=O)O[C@H]([C@H]1O)[C@H]23
inactive: [1] | [7] | [2] | [4] | [5]

O=C1CC(c2ccc(O)cc2)Oc2ccccc21 (stereo not drawn)
inactive: [9] | [10] | [11] | [1] | [7] | [3]

C=CC(C)(C)C(=O)[C@@H](C)[C@@H]1CC[C@@](C)(C=C)O1
inactive: [6] | [8] | [2] | [3]

COc1c(O)cc(O)c2c(=O)cc(-c3ccccc3)oc12
inactive: [6] | [2] | [4] | [5]

CO[C@@H](C[C@@H](C)[C@@H](O)/C=C/C=C/CNC(=O)C(C)(C)[C@H](O)\C(C)=C/C=C\C=C\Cc1cnco1)[C@]1(O)[C@@H](C)C(=O)N(C)[C@@]12COC2=O
inactive: [1] | [8] | [2] | [5]

O=C1OC(CCO)c2cccc(O)c21 (stereo not drawn)
inactive: [1] | [7] | [4] | [5]

CC(=O)N[C@H](C)c1nc(/C=C/C=C/C(=O)CC2CC(=O)CC[C@]2(C)O)cs1 (stereo partly drawn)
inactive: [1] | [6] | [7] | [8] | [3]

COc1cc2ccc(=O)oc2c(O)c1O[C@@H]1O[C@H](CO)[C@@H](O)[C@H](O)[C@H]1O
inactive: [1] | [6] | [3]

CC1=C(C)C(=O)OC(C(C)C2(O)CCC3C4C5OC5C5(O)CC=CC(=O)C5(C)C4CCC32C)C1 (stereo not drawn)
inactive: [3]
active: [8] 23.5 µM

— PubChem BioAssay (NCATS)
